Experimental data from the supplement of paper PMC10849652.
The full data set covers some 7,900 targets. This sample favours those with a hit. About 0.6% of all pairs of compound and target were hits.

Columns and labels:
Experiment in all cases: log2 fold change, soluble protein after heating vs DMSO (PISA); higher = thermal stabilisation; K562 cells, 10 uM, 30 min; active = over 0.2 and 3.5 SD of the protein, either way, in both replicates (recomputed)
[1] = compound: CC1=C(C=C(C=C1)NC(=O)C2=CC(=CC=C2)C(C)(C)C#N)NC3=CC4=C(C=C3)N=CN(C4=O)C
In short: (§1)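 K562 cells (2×10^6 cells/mL) were treated with 10 μM compound for 30 min, and aliquots were heated for 3 min over 48°C-58°C. Pooled aliquots were extracted in PBS with 0.5% NP-40 at 4°C, and the supernatant after 21,000xg for 90 min was measured by TMTpro 16plex LC-MS/MS with channel sums equalised. Reported thermal stability, relative to control samples and from duplicates, is a log2 fold change.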

[2] = compound: CC1=C(C=C(C=C1)NC(=O)C2=CC(=CC=C2)N(C)C)NC(=O)C3=CC=C(C=C3)O
In short: as §1

[3] = compound: CC1=CC=C(C=C1)SC2=C3C=C(SC3=CN=C2)C(=O)N
In short: as §1

[4] = compound: CC1=NC(=CC=C1)C2=C(N=C(N2)C(C)(C)C)C3=CC4=NC=CN=C4C=C3
In short: as §1

Nexturastat A = compound: CCCCN(Cc1ccc(C(=O)NO)cc1)C(=O)Nc1ccccc1 [Nexturastat A]
In short: as §1

vemurafenib = compound: CCCS(=O)(=O)Nc1ccc(F)c(C(=O)c2c[nH]c3ncc(-c4ccc(Cl)cc4)cc23)c1F [vemurafenib]
In short: as §1

[5] = compound: CCCS(=O)(=O)Nc1ccc(F)c(C(=O)c2c[nH]c3ncc(Cl)cc23)c1F
In short: as §1

[6] = compound: CCCc1cc(C)[nH]c(=O)c1CNC(=O)c1cc(-c2ccnc(N3CCN(C)CC3)c2)cc2c1cnn2C(C)C
In short: as §1

givinostat = compound: CCN(CC)Cc1ccc2cc(COC(=O)Nc3ccc(C(=O)NO)cc3)ccc2c1 [givinostat]
In short: as §1

barasertib = compound: CCN(CCCOc1ccc2c(Nc3cc(CC(=O)Nc4cccc(F)c4)[nH]n3)ncnc2c1)CCOP(=O)(O)O [barasertib]
In short: as §1

[7] = compound: CC[C@@H]1C(=O)N(C)c2cnc(Nc3ccc(C(=O)NC4CCN(C)CC4)cc3OC)nc2N1C1CCCC1
In short: as §1

volasertib = compound: CC[C@@H]1C(=O)N(C)c2cnc(Nc3ccc(C(=O)N[C@H]4CC[C@H](N5CCN(CC6CC6)CC5)CC4)cc3OC)nc2N1C(C)C [volasertib]
In short: as §1

[8] = compound: CC[C@H](C)N1C=C(C2=C(C=C(C=C21)C3=CN=C(C=C3)N4CCNCC4)C(=O)NCC5=C(C=C(NC5=O)C)C)C
In short: as §1

epoxomicin = compound: CC[C@H](C)[C@@H](C(=O)N[C@@H]([C@@H](C)O)C(=O)N[C@@H](CC(C)C)C(=O)[C@]1(CO1)C)NC(=O)[C@H]([C@@H](C)CC)N(C)C(=O)C [epoxomicin]
In short: as §1

[9] = compound: CCn1c(C(=O)N(C2CC2)C2CC2)cc2c3c(ncn3C)c(Nc3cc(C)n(C)n3)nc21
In short: as §1

[10] = compound: CCn1cc(-c2ccnc3[nH]c(-c4cccc(CN(C)C)c4)cc23)c(-c2ccc(NC(=O)N(C)C)cc2)n1
In short: as §1

[11] = compound: CN(C)CC(=O)Nc1ccc2[nH]c(=O)c3ccccc3c2c1
In short: as §1

rosiglitazone = compound: CN(CCOC1=CC=C(C=C1)C[C@H]2C(=O)NC(=O)S2)C3=CC=CC=N3 (racemic) [rosiglitazone]
In short: as §1

[12] = compound: CN1C2=C(C3=C1C(=O)N(N=C3)CC4=CC(=CC=C4)N)SC(=C2)S(=O)C
In short: as §1

[13] = compound: CN1CCC(CNc2ccc3ncc(-c4cccc(OC(F)(F)F)c4)n3n2)CC1
In short: as §1

UniProt O00233, sequence (O00233 whole entry, looked up): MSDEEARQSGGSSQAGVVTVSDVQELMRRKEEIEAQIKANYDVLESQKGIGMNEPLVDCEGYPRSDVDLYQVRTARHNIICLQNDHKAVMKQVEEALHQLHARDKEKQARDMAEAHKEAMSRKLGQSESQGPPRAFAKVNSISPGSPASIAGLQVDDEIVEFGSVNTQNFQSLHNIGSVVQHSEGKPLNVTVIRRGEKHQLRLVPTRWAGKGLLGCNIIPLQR
UniProt Q96PU8, sequence (Q96PU8 whole entry, looked up): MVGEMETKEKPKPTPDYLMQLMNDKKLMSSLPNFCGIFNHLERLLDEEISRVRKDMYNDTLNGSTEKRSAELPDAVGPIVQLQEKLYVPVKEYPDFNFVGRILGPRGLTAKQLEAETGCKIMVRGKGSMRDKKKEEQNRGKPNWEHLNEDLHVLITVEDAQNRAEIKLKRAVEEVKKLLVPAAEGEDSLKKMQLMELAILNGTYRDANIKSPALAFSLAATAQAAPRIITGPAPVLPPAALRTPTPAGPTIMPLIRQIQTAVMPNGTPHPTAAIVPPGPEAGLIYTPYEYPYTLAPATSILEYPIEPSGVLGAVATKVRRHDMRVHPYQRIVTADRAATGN
UniProt Q16822, sequence (Q16822 whole entry, looked up): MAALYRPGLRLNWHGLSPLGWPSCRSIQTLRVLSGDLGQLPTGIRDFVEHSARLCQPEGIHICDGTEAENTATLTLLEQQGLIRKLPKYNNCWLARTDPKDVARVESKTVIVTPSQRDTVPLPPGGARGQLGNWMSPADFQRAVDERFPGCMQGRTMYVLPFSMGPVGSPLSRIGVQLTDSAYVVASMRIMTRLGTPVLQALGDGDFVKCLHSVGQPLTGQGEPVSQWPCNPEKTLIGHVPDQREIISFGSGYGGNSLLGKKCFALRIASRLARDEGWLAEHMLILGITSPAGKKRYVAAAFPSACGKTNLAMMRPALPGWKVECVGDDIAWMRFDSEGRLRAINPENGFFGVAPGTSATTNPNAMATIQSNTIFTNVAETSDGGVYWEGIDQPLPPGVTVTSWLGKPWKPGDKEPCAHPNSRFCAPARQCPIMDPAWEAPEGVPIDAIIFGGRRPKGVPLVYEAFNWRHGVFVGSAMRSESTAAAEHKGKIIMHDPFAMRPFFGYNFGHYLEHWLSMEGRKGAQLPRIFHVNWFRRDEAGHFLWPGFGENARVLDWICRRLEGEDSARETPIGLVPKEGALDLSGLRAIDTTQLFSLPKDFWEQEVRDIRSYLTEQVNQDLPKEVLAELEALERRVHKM
UniProt O15162, sequence (O15162 whole entry, looked up): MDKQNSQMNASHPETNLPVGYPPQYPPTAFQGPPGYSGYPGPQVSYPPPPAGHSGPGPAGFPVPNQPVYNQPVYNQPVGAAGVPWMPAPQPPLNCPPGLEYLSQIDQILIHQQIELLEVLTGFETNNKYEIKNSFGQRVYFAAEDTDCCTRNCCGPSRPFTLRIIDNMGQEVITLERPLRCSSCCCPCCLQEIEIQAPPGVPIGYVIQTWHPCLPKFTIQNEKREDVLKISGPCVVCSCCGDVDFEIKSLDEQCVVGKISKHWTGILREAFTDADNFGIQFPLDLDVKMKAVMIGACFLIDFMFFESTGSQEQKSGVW
UniProt Q8NHP8, sequence (Q8NHP8 whole entry, looked up): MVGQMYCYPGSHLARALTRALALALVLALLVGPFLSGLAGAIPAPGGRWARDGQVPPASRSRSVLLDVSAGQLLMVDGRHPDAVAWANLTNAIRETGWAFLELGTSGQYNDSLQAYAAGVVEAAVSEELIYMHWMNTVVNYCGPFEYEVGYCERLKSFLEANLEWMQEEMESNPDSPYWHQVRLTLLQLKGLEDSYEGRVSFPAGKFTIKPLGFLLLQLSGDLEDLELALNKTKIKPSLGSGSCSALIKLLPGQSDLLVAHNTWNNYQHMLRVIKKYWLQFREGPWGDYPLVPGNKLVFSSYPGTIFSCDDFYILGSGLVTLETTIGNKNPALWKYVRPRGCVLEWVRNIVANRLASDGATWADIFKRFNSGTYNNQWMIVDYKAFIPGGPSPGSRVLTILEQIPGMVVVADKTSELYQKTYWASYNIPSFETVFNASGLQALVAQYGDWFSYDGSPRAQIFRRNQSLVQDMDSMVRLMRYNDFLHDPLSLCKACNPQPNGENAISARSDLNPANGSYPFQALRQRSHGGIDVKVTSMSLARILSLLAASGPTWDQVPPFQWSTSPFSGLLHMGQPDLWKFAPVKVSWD
UniProt O43395, sequence (O43395 whole entry, looked up): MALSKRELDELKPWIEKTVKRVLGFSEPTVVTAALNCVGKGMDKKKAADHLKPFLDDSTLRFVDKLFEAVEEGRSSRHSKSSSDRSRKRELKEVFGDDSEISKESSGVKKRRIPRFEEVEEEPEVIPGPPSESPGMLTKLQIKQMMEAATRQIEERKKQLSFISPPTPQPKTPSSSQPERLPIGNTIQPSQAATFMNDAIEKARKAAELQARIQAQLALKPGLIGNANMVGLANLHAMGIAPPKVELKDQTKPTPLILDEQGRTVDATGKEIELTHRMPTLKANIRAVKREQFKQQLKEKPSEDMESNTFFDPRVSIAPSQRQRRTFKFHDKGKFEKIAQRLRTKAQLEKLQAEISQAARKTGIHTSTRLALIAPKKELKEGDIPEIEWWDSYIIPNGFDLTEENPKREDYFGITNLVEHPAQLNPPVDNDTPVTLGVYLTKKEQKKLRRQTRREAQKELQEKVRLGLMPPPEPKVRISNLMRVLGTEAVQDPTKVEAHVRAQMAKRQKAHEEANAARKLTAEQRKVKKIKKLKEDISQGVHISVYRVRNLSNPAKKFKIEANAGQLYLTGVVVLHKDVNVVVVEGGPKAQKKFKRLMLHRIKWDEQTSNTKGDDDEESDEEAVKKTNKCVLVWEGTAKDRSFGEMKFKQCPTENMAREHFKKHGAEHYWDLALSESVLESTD
UniProt Q9H814, sequence (Q9H814 whole entry, looked up): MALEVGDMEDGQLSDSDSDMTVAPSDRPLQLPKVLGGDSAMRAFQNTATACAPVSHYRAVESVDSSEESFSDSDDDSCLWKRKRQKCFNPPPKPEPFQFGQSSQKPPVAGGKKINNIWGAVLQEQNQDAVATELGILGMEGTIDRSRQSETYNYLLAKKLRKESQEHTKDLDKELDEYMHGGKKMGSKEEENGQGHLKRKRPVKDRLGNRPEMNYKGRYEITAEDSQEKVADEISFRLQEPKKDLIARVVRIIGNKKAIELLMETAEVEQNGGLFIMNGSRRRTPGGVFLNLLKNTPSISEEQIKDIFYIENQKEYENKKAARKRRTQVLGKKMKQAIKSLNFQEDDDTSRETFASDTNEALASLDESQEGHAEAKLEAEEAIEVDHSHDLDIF
UniProt Q15004, sequence (Q15004 whole entry, looked up): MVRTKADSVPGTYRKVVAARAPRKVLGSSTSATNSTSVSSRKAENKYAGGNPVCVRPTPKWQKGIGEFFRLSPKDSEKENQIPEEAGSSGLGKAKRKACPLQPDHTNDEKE
UniProt Q6P4A8, sequence (Q6P4A8 whole entry, looked up): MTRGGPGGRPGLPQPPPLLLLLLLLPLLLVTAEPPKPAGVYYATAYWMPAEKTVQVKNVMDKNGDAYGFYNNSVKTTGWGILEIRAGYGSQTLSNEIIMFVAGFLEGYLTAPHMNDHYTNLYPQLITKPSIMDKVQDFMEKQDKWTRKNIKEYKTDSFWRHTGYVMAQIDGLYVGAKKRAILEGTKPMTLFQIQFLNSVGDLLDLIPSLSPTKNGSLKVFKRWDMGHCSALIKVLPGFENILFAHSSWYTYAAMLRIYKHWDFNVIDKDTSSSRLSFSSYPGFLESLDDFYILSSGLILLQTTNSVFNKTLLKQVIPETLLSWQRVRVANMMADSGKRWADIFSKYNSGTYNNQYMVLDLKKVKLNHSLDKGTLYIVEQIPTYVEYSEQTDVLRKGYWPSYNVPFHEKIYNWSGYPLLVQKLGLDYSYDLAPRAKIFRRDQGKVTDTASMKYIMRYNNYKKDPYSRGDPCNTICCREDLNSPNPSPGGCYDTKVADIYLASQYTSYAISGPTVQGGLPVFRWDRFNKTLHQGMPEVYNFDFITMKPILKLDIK
UniProt Q5MIZ7, sequence (Q5MIZ7 whole entry, looked up): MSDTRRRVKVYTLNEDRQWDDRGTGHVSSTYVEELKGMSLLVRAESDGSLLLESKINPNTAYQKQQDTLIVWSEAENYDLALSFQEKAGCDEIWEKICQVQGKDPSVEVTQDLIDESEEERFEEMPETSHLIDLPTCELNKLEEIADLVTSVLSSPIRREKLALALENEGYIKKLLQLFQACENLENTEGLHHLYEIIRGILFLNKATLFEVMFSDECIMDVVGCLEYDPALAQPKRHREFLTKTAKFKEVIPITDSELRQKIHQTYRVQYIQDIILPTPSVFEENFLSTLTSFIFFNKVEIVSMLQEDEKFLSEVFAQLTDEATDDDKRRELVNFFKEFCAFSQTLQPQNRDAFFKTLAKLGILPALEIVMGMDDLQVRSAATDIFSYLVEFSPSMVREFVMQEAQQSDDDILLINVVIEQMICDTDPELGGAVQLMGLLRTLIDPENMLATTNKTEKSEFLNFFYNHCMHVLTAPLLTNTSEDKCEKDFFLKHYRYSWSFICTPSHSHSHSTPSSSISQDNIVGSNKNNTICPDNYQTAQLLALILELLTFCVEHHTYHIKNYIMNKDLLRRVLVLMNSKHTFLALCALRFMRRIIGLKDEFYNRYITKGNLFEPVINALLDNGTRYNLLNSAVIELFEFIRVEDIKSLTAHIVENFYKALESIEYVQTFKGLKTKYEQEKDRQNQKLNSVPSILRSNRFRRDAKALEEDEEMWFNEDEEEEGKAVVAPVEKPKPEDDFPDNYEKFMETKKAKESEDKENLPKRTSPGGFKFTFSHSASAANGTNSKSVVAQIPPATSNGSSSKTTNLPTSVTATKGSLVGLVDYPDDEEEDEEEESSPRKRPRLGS

| Target | log2 fold change [1] | log2 fold change [2] | log2 fold change [3] | log2 fold change [4] | log2 fold change (Nexturastat A) | log2 fold change (vemurafenib) | log2 fold change [5] | log2 fold change [6] | log2 fold change (givinostat) | log2 fold change (barasertib) | log2 fold change [7] | log2 fold change (volasertib) | log2 fold change [8] | log2 fold change (epoxomicin) | log2 fold change [9] | log2 fold change [10] | log2 fold change [11] | log2 fold change (rosiglitazone) | log2 fold change [12] | log2 fold change [13] |
| --- | --- | --- | --- | --- | --- | --- | --- | --- | --- | --- | --- | --- | --- | --- | --- | --- | --- | --- | --- | --- |
| PHAX (UniProt Q9H814) | -0.019 (inactive) | 0.013 (inactive) | 0.022 (inactive) | -0.043 (inactive) | 0.02 (inactive) | 0.002 (inactive) | -0.019 (inactive) | -0.045 (inactive) | -0.076 (inactive) | -0.008 (inactive) | -0.03 (inactive) | -0.106 (inactive) | 0.027 (inactive) | -0.041 (inactive) | 0.014 (inactive) | 0.111 (inactive) | 0.011 (inactive) | -0.007 (inactive) | -0.054 (inactive) | 0.042 (inactive) |
| PLSCR1 (UniProt O15162) | 0.13 (inactive) | 0.06 (inactive) | 0.025 (inactive) | -0.002 (inactive) | 0.008 (inactive) | -0.05 (inactive) | 0.088 (inactive) | -0.101 (inactive) | -0.033 (inactive) | -0.104 (inactive) | 0.025 (inactive) | -0.1 (inactive) | -0.069 (inactive) | -0.022 (inactive) | 0.013 (inactive) | 0.053 (inactive) | 0.037 (inactive) | -0.033 (inactive) | -0.02 (inactive) | 0.044 (inactive) |
| PLBD1 (UniProt Q6P4A8) | 0.005 (inactive) | -0.023 (inactive) | 0.032 (inactive) | -0.039 (inactive) | 0.005 (inactive) | 0.069 (inactive) | -0.014 (inactive) | 0.006 (inactive) | -0.013 (inactive) | 0.027 (inactive) | -0.063 (inactive) | -0.076 (inactive) | -0.022 (inactive) | -0.016 (inactive) | -0.005 (inactive) | -0.028 (inactive) | 0.088 (inactive) | -0.049 (inactive) | -0.01 (inactive) | -0.352 (active) |
| POLR2M (UniProt P0CAP2) | 0.007 (inactive) | -0.014 (inactive) | 0.027 (inactive) | 0 (inactive) | -0.019 (inactive) | 0.021 (inactive) | -0.062 (inactive) | 0 (inactive) | -0.031 (inactive) | -0.009 (inactive) | 0.084 (inactive) | 0.026 (inactive) | 0.013 (inactive) | -0.018 (inactive) | -0.022 (inactive) | 0.034 (inactive) | 0.004 (inactive) | 0.045 (inactive) | -0.028 (inactive) | 0.037 (inactive) |
| PCK2 (UniProt Q16822) | -0.002 (inactive) | -0.064 (inactive) | -0.008 (inactive) | 0.045 (inactive) | -0.065 (inactive) | -0.006 (inactive) | 0.002 (inactive) | 0.014 (inactive) | -0.13 (inactive) | 0.011 (inactive) | 0.012 (inactive) | -0.076 (inactive) | 0.033 (inactive) | 0.059 (inactive) | 0.016 (inactive) | -0.07 (inactive) | 0 (inactive) | 0.011 (inactive) | -0.094 (inactive) | 0.027 (inactive) |
| QKI (UniProt Q96PU8) | 0.05 (inactive) | -0.037 (inactive) | 0.019 (inactive) | 0.036 (inactive) | -0.109 (inactive) | 0.033 (inactive) | 0.084 (inactive) | -0.045 (inactive) | 0.023 (inactive) | -0.003 (inactive) | -0.008 (inactive) | -0.1 (inactive) | 0.084 (inactive) | 0.049 (inactive) | 0.022 (inactive) | 0.023 (inactive) | 0.034 (inactive) | 0.041 (inactive) | 0.017 (inactive) | -0.172 (inactive) |
| PCLAF (UniProt Q15004) | -0.119 (inactive) | 0.031 (inactive) | -0.014 (inactive) | -0.009 (inactive) | -0.002 (inactive) | -0.097 (inactive) | -0.083 (inactive) | 0.115 (inactive) | -0.061 (inactive) | -0.007 (inactive) | 0.085 (inactive) | 0.124 (inactive) | -0.046 (inactive) | 0.185 (inactive) | 0.012 (inactive) | 0.035 (inactive) | -0.087 (inactive) | -0.014 (inactive) | 0.001 (inactive) | 0.015 (inactive) |
| PSMD9 (UniProt O00233) | -0.012 (inactive) | 0.018 (inactive) | 0.021 (inactive) | 0.012 (inactive) | -0.068 (inactive) | -0.014 (inactive) | -0.021 (inactive) | -0.016 (inactive) | -0.004 (inactive) | 0 (inactive) | -0.011 (inactive) | 0.086 (inactive) | 0.004 (inactive) | -0.04 (inactive) | -0.009 (inactive) | -0.137 (inactive) | -0.01 (inactive) | 0.002 (inactive) | -0.034 (inactive) | 0.127 (inactive) |
| PDCD2L (UniProt Q9BRP1) | -0.001 (inactive) | -0.104 (inactive) | 0.052 (inactive) | 0.068 (inactive) | 0 (inactive) | -0.038 (inactive) | 0.079 (inactive) | 0.045 (inactive) | -0.088 (inactive) | 0.069 (inactive) | -0.201 (inactive) | -0.435 (active) | 0.017 (inactive) | 0.07 (inactive) | -0.107 (inactive) | -0.171 (inactive) | 0.038 (inactive) | 0.018 (inactive) | -0.038 (inactive) | -0.073 (inactive) |
| PPP4R3B (UniProt Q5MIZ7) | 0.006 (inactive) | 0.014 (inactive) | 0.008 (inactive) | 0.024 (inactive) | -0.063 (inactive) | 0.017 (inactive) | 0.009 (inactive) | -0.017 (inactive) | 0.049 (inactive) | 0.029 (inactive) | -0.052 (inactive) | -0.284 (active) | 0.05 (inactive) | -0.011 (inactive) | -0.03 (inactive) | -0.074 (inactive) | -0.001 (inactive) | 0.06 (inactive) | -0.074 (inactive) | -0.15 (inactive) |
| PSME4 (UniProt Q14997) | 0.017 (inactive) | -0.02 (inactive) | -0.024 (inactive) | -0.017 (inactive) | -0.034 (inactive) | -0.014 (inactive) | -0.005 (inactive) | -0.043 (inactive) | 0.022 (inactive) | -0.007 (inactive) | 0.076 (inactive) | 0.038 (inactive) | 0.04 (inactive) | 0.35 (active) | -0.014 (inactive) | -0.069 (inactive) | 0.02 (inactive) | 0.053 (inactive) | 0.001 (inactive) | -0.137 (inactive) |
| PPID (UniProt Q08752) | 0.011 (inactive) | -0.047 (inactive) | 0.091 (inactive) | 0.005 (inactive) | 0.008 (inactive) | 0.097 (inactive) | 0.105 (inactive) | 0.104 (inactive) | 0.122 (inactive) | 0.057 (inactive) | -0.076 (inactive) | -0.366 (active) | 0.132 (inactive) | 0.026 (inactive) | -0.046 (inactive) | -0.058 (inactive) | 0.087 (inactive) | 0.062 (inactive) | -0.015 (inactive) | -0.173 (inactive) |
| PLBD2 (UniProt Q8NHP8) | -0.053 (inactive) | 0.058 (inactive) | 0.02 (inactive) | -0.051 (inactive) | -0.053 (inactive) | -0.028 (inactive) | 0.001 (inactive) | -0.008 (inactive) | 0.004 (inactive) | -0.013 (inactive) | -0.188 (inactive) | -0.222 (active) | -0.034 (inactive) | -0.015 (inactive) | 0.024 (inactive) | 0.029 (inactive) | 0.008 (inactive) | 0.009 (inactive) | -0.029 (inactive) | -0.21 (inactive) |
| PRPF3 (UniProt O43395) | 0.05 (inactive) | -0.025 (inactive) | 0.038 (inactive) | 0.117 (inactive) | -0.087 (inactive) | 0.1 (inactive) | 0.081 (inactive) | -0.005 (inactive) | 0.086 (inactive) | 0.028 (inactive) | -0.114 (inactive) | -0.34 (active) | 0.069 (inactive) | 0.069 (inactive) | -0.05 (inactive) | -0.062 (inactive) | 0.116 (inactive) | 0.059 (inactive) | 0.004 (inactive) | -0.17 (inactive) |
| PFAS (UniProt O15067) | -0.056 (inactive) | -0.119 (inactive) | 0.172 (inactive) | 0.002 (inactive) | -0.081 (inactive) | 0.032 (inactive) | -0.003 (inactive) | -0.039 (inactive) | 0.05 (inactive) | 0.061 (inactive) | -0.04 (inactive) | -0.124 (inactive) | 0.113 (inactive) | -0.016 (inactive) | -0.218 (inactive) | -0.069 (inactive) | 0.031 (inactive) | -0.003 (inactive) | -0.241 (inactive) | -0.001 (inactive) |
